Screens deposited in PubChem by Johns Hopkins Ion Channel Center.
Most compounds without a hit are left out; they make up all but 1.6% or so of the library.
KCNQ2 enhance: potentiators of rat KCNQ2 potassium channel; B-score at 10 µM; 310,000 compounds, 0.54% hits; Potassium voltage-gated channel subfamily KQT member 2 (Rattus norvegicus), O88943; CHO-K1 KCNQ2, FluxOR thallium flux fluorescence; hits give high values;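 active means fluorescence ratio B-score at least 3 SD of library B-scores, with initial fluorescence B-score within 3 of them, cut at about 5.3 in these data; same plate scores as AID 2156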;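 further: B-score of peak minus minimum over baseline fluorescence ratio after K+ and Tl+ stimulus; positive B-score means potentiation of KCNQ2 with more thallium influx and brighter signal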
Target sequence (O88943 whole entry, looked up): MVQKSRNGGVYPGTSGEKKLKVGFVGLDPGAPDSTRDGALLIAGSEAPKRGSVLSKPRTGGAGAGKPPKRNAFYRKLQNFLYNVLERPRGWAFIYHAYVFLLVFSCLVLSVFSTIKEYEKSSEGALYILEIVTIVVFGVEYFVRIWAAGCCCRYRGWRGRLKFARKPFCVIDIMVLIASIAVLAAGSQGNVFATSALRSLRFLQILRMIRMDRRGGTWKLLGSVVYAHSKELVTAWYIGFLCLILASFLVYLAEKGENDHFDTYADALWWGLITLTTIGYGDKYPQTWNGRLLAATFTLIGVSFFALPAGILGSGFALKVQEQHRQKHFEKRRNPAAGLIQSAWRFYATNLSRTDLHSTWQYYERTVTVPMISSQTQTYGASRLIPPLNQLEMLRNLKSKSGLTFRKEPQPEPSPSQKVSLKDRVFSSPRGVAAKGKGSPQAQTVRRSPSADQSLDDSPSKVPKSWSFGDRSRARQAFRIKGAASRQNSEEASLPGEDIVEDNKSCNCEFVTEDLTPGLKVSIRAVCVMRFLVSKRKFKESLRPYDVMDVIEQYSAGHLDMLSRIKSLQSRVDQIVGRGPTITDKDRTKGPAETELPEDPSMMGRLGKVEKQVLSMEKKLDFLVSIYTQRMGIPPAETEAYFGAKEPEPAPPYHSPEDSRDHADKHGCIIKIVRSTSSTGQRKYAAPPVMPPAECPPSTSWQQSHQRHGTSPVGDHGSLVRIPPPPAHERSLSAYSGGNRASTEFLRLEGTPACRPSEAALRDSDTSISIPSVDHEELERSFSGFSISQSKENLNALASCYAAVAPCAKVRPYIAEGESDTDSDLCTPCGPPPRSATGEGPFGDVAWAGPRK
KCNQ2 block: rat KCNQ2 potassium channel inhibitors, primary screen, cell-based, CHO-K1, FluxOR thallium flux, B-score; Potassium voltage-gated channel subfamily KQT member 2 (Rattus norvegicus), O88943; 20 min; hits give low values; B-score at 10 µM; 310,000 compounds, 1.1% hits; AID 2156, 2009;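 active means fluorescence ratio B-score at most minus 3 library SDs, with starting brightness B-score within 2 library SDs, cut at about -5.5 in these data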
* marks the source's active call; other numbers are inactive results; i = inactive; · = no result shown.

SMILES	KCNQ2 enhance	KCNQ2 block
CC(C)C(=O)N1CCN(c2ccccc2NC(=O)c2cccc(Cl)c2)CC1	-6.6	-6.6*
CCN1CCN(c2ccc(S(=O)(=O)N3CCCCC3)cc2NC(=O)c2cccc(C(F)(F)F)c2)CC1	·	i
CCN1C(=O)C(CC(=O)Nc2ccc(OC)cc2)N(CCc2ccccc2)C1=S (centres undefined)	·	i
C=CCn1c(SCC(=O)N2CCN(c3ccccc3)CC2)nc2c([nH]c3ccccc32)c1=O	·	i
C=CCN(CC=C)C(=O)c1cc2ccccc2c(=O)o1	0.07	i
Oc1ccccc1Nc1nc(NCc2ccccc2)c2ccccc2n1	·	i
Fc1ccc(Oc2ccnc(Cl)n2)c(Cl)c1	·	i
Cc1ccc(OCC(=O)N2CCc3ccccc3C2)c(Br)c1	·	i
CCC(=O)c1ccc(N2CCN(C(=O)c3cccs3)CC2)c(F)c1	0.79	i
O=C(CSc1nc2ccccc2c(=O)n1Cc1ccco1)NCc1ccco1	1.1	i
CCc1ccc2oc(C(=O)NCC(c3ccc(OC)cc3)N3CCCCC3)c(C)c2c1 (centres undefined)	-7.1	-7.1*
CC(C)[C@H](NC(=O)NC1CCCC1)C(=O)O	0.19	i
Cc1cccc(OCc2nnc(SCC(=O)N3CCCC3)o2)c1	·	i
CCOC(=O)c1cc2c(=O)n3ccccc3nc2n(CCOC)c1=NC(=O)C(C)(C)C	9.7*	i
O=C(O)c1sccc1Oc1ccc(NS(=O)(=O)c2cccc(F)c2)cc1	1.6	i
O=C(Nc1ccccc1F)C1CCN(C(=O)NCc2ccccc2)CC1	0.03	i
Cc1ccc2c(C)nc(SC(C(=O)c3ccccc3)c3ccccc3)nc2c1 (centres undefined)	-6	-6*
COc1ccc(/C=C2\CCCC3C2=NN(C(=O)CSc2ncn[nH]2)C3c2ccc(OC)cc2)cc1 (centres undefined)	·	i
COc1ccc(CCNC(=O)c2c(C)nn(-c3ccccc3)c2Cl)cc1OC	0.35	i
O=C(Nc1cc(Cl)cc(Cl)c1)C(c1ccccc1)N1CCCCC1 (centres undefined)	-6.4	-6.4*
Cc1ccc(C(=O)Nc2nc(-c3ccccc3)c(-c3ccccc3)o2)cc1	8.4*	i
COc1ccc(N/N=C(\C=N\O)C(=O)c2ccc(OC)cc2)cc1	·	i
O=C(Nc1ccc(N2CCOCC2)cc1N1CCOCC1)c1ncoc1-c1cccc(F)c1	·	i
C=CCN(C(=O)c1ccc(Cl)cc1)c1ccccc1C(=O)NCC(=O)O	0.66	i
C=CCN1C(=O)c2ccc(C(=O)NCCc3ccc(OC)c(OC)c3)cc2C1=O	·	i
SMILES	KCNQ2 enhance	KCNQ2 block
CC(C)(C)CC(=O)N[C@@H](Cc1ccccc1)c1nc2ccccc2[nH]1	-7.2	-7.2*
O=C(COc1ccccc1)N=C1SC2CS(=O)(=O)CC2N1c1cccc(F)c1 (centres undefined)	·	i
O=C(CN1C(=O)COc2ccc(S(=O)(=O)N3CCCC3)cc21)NC1CCCCCCC1	11*	i
Cn1nc(C(=O)OCC(=O)Nc2cccc(S(=O)(=O)N3CCCC3)c2)c2ccccc2c1=O	0.87	i
C[C@]1(C(=O)NCc2cc(F)cc(C(F)(F)F)c2)C=C[C@@H](Cc2ccccc2)N1C(=O)c1ccccc1	-7.2	-7.2*
CCc1cc(C(=O)c2ccc(Br)cc2)c(NC(=O)CN(CC)CC)s1	-5.7	-5.7*
CCOc1ccc(OCCOCCN2CCc3ccccc3C2)cc1	1.2	i
CN(C)/C=C(/C#N)C(=O)c1cccc(Oc2ccc(C(C)(C)C)cc2)c1	-7.8	-7.8*
C=CCN1C(=O)c2ccc(C(=O)N(CCOC)c3c(N)n(CCCC)c(=O)[nH]c3=O)cc2C1=O	·	i
O=C(C1=C(Nc2ccccc2)c2ccccc2S(=O)(=O)N1)c1ccccc1	0.03	i
CCN(CC)C(=S)NC(=O)c1ccc(Cl)cc1Cl	4.2	i
CCOC(=O)c1ccccc1NC(=O)CSc1nnc(COc2ccccc2)n1CC	-6.4	-6.4*
Cc1nc(SCC(=O)OCc2ccccc2)c(C#N)c(-c2ccccc2)c1C(=O)Nc1ccccc1	·	i
CC(C)(C)OC(=O)[C@H]1[C@H](c2ccc([N+](=O)[O-])cc2)C2(C(=O)c3ccccc3C2=O)C2c3ccccc3C=NN21 (some centres undefined)	-6.1	-6.1*
CS(=O)(=O)N(CC(=O)N1CCCCCC1)c1cccc([N+](=O)[O-])c1	1.6	i
C=CCOC(=O)/C=C/C(=O)NC(N)=O	·	i
OCC[C@H]1C[C@@H](O)[C@H](O)[C@]2(CCCO2)O1	·	i
S=c1[nH]nc(-c2cc(-c3ccccn3)nc3ccccc23)o1	0.83	i
O=C(CSC1CCCCC1)Nc1ccccc1Br	6.9*	i
COc1ccc(-c2nc(CN3CCCC(C(=O)NC4CCCC4)C3)c(C)o2)cc1 (centres undefined)	·	i
CC(C)NC(=O)CCc1nc2cccnc2n1-c1ccccc1	0.08	i
COc1cc(CC(=O)Nc2ccc3c(c2)CCC3)cc(OC)c1OC	0.88	i
COc1ccc(N(C)S(=O)(=O)c2cccc(C(=O)OC(C(=O)Nc3cc(C)cc(C)c3)c3ccccc3)c2)cc1 (centres undefined)	-5.7	-5.7*
COc1ccc(CCN(Cc2nc(-c3ccccc3)no2)Cc2nc(-c3ccccc3)no2)cc1OC	-6.2	-6.2*
O=C(Cn1cncn1)NCCCc1ccccc1	0.74	i
SMILES	KCNQ2 enhance	KCNQ2 block
CC(C)OCCCn1c(=O)c2ccccc2n2c(CCC(=O)NC3CCN(Cc4ccccc4)CC3)nnc12	-6	-6*
Cc1ccc(-c2noc(-c3ccno3)n2)cc1	·	i
O=C(c1ccc2ccccc2c1)N1CCN(c2ccc([N+](=O)[O-])c(N3CCOCC3)c2)CC1	·	i
COc1ccc(Br)cc1-c1noc(-c2ccccc2)n1	·	i
Cc1c(CCC(=O)NCCCC(=O)O)c(=O)oc2cc3oc4c(c3cc12)CCCC4	1.3	i
CCc1ccc(-c2cc(C)no2)cc1S(=O)(=O)N1CCC(C)CC1	·	i
CCOC(=O)CC1(NC(=O)C2CCC(=O)N(C3CC3)C2)CCCCC1 (centres undefined)	·	i
Cc1ccccc1N(CC(=O)NC1CCCC1)C(=O)c1oc(C(C)(C)C)cc1C	·	i
O=C1CCCc2nc(N3CCN(C(=O)c4ccco4)CC3)ncc21	1.8	i
N#CC1(NC(=O)CN2CCN(S(=O)(=O)c3ccccc3F)CC2)CCCC1	0.23	i
O=C(c1ccc(Cl)c(Cl)c1)N(Cc1ccco1)c1ccc(O)cc1	-6.4	-6.4*
Cc1onc(-c2c(Cl)cccc2Cl)c1CO/N=C(\C#N)c1c(Cl)cccc1Cl	-5.5	-5.5*
CCOc1ccc(NC(=S)N2CCC(C(O)(c3ccccc3)c3ccccc3)CC2)cc1	6.5*	i
CC1CC(NC(=O)Cc2ccc(Br)cc2)CC(C)(C)C1 (centres undefined)	-5.7	-5.7*
COc1ccccc1C(=O)NC(=O)COC(=O)c1cccc(C)c1O	1.6	i
Cc1ccc(NC(=O)/C(=C/c2ccco2)c2ccccc2)c(C)c1	·	i
COc1ccccc1OCC(=O)N/N=C/c1cccc2cccnc12	0.03	i
Cc1ccc(C(=O)Oc2cccnc2)cc1[N+](=O)[O-]	6.1*	i
CCOc1ccc(NC(=O)Cn2nnc(C(=O)NCc3ccc4c(c3)OCO4)c2N)cc1	·	i
CCNS(=O)(=O)c1ccc(CCC(=O)NCCC2=CCCCC2)cc1	1.7	i
CN(C)C(=O)c1cc(C(=O)c2c(F)cccc2F)c[nH]1	0.85	i
